Consider 27 molecules from PubChem BioAssay (NCI).

Holding throughout (assay): NCI-60 one-dose screen, 48 h (100 = growth as untreated, 0 = no growth, -100 = all killed)
Common to all, as to conditions: 10 µM unless noted

Assay [1] has as its system T-47D breast.
Assay [2] has as its system BT-549 breast.
Assay [3] concerns MDA-MB-435 melanoma.
Assay [4] relates to SW-620 colon.
The subject of assay [5] is MCF7 breast.
Assay [6] concerns HCT-116 colon.
Assay [7] relates to KM12 colon.
Assay [8] relates to HCC-2998 colon.

Each structure is given as a SMILES string. “And” between values parts separate entries of the source, which are not always exact repeats. Equal entries are not always repeated. This is part of a sample that, as a whole, favours compounds with a hit. Of some 83,000 tested, about 20% had one in any assay.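 Cell lines were cultured in 96-well plates, exposed to a single compound concentration, and assessed for percent growth 48 hours later.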 The source made the active and inactive calls. The calls were made as follows: active = growth percent below 10; inactive = the rest.

Take `CC1CCC(=O)N1c1ccc(N)cc1` (configuration not stated): the growth in assay [1] is 81.9% (inactive); in assay [2] it was 99.9% (inactive); in assay [3], 109% (inactive); in assay [4] it was 114% (inactive); in assay [5], 97.6% (inactive); in assay [6] it was 101% (inactive). Besides, in assay [7], the growth is 102% (inactive).

In the case of `O=[N+]([O-])c1ccc(N2CCN=N2)cc1`, the growth was 67.3% (inactive) in assay [1]; 85.3% (inactive) in assay [2]; 77.5% (inactive) in assay [3]; 81.8% (inactive) in assay [4]; 87.5% (inactive) in assay [5]; 81.7% (inactive) in assay [6]. Further, the growth in assay [8] was 107% (inactive); in assay [7], 77.3% (inactive).

Turning to `COc1ccc([N+](=O)[O-])cc1OC`, the growth in assay [1] is 103% (inactive) and 102% (inactive); in assay [2], 110% (inactive); in assay [3], 109% (inactive) and 107% (inactive); in assay [4] it was 91.8% (inactive) and 110% (inactive); in assay [5], 87.5% (inactive) and 96.7% (inactive); in assay [6], 96.5% (inactive) and 102% (inactive). Moreover, the growth in assay [8] was 105% (inactive); in assay [7], 109% (inactive) and 120% (inactive).

In the case of `CC1NC(C)c2ccc3ccccc3c2O1` (configuration not stated), the growth in assay [1] is 108% (inactive); in assay [2] it was 107% (inactive); in assay [3] it was 111% (inactive); in assay [4], 111% (inactive); in assay [5], 92% (inactive); in assay [6] it was 102% (inactive). The growth in assay [7] is 111% (inactive).

On to `C/C=C(/C(=O)NC(N)=O)C(C)C`, for which the growth was 99.1% (inactive) in assay [1]; 106% (inactive) in assay [2]; 107% (inactive) in assay [3]; 94.5% (inactive) in assay [4]; 94% (inactive) in assay [5]; 99.5% (inactive) in assay [6]. The growth in assay [7] is 90.8% (inactive).

On to `O=COCCCc1ccccc1`, for which the growth in assay [1] was 92.7% (inactive); in assay [2] it was 104% (inactive); in assay [3] it was 110% (inactive); in assay [4], 103% (inactive); in assay [5] it was 105% (inactive); in assay [6] it was 96.1% (inactive). Also, the growth is 121% (inactive) in assay [8] and 109% (inactive) in assay [7].

As for `CCN(CC)CCO/N=C1\CC(c2ccc(OC)c(OC)c2)Oc2ccccc21` (configuration not stated), the growth was 89.4% (inactive) in assay [1]; 94% (inactive) in assay [2]; 100% (inactive) in assay [3]; 90.3% (inactive) in assay [4]; 89.4% (inactive) in assay [5]; 84.1% (inactive) in assay [6]. Further, in assay [7], the growth is 103% (inactive).

For `CC(C)(C)OC(=O)NCCc1ccc(N)cc1`, the growth in assay [1] was 94.8% (inactive); in assay [2], 98.1% (inactive); in assay [3], 101% (inactive); in assay [4], 97.6% (inactive); in assay [5], 99.2% (inactive); in assay [6] it was 112% (inactive). Further, the growth in assay [8] and in assay [7] was 107% (inactive) throughout.

For the molecule `O=C1C=CC[C@H](/C=C/c2ccccc2)O1`, the growth in assay [1] is 67.9% (inactive) and 9.64% (active); in assay [2], 24.9% (inactive) and 4.24% (active); in assay [3], 17.5% (inactive) and 4.07% (active); in assay [4], 16.4% (inactive) and -39.2% (active); in assay [5], 0.837% (active) and 1.92% (active); in assay [6] it was 5.79% (active) and -18.5% (active). In addition, the growth in assay [8] was 26.1% (inactive) and 32.3% (inactive); in assay [7], 43.1% (inactive) and 35.6% (inactive).

For the molecule `Nc1ccccc1SC1CC(=O)N(c2ccc(I)cc2)C1=O` (configuration not stated), the growth is 82.3% (inactive) in assay [1]; 91.6% (inactive) in assay [2]; 91.8% (inactive) in assay [3]; 93.3% (inactive) in assay [4]; 86.5% (inactive) in assay [5]; 95.3% (inactive) in assay [6]. Moreover, the growth in assay [8] is 103% (inactive); in assay [7] it was 79.1% (inactive).

Turning to `C/C=C/C(=O)OCCCCCCCCCCCC`, the growth in assay [1] is 90.8% (inactive); in assay [2], 97% (inactive); in assay [3] it was 115% (inactive); in assay [4], 111% (inactive); in assay [5], 102% (inactive); in assay [6] it was 88.5% (inactive). Moreover, the growth in assay [7] is 105% (inactive).

As to `CCc1ccc(OC(=O)CCl)cc1`, the growth was 100% (inactive) in assay [1]; 109% (inactive) in assay [2]; 100% (inactive) in assay [3]; 109% (inactive) in assay [4]; 103% (inactive) in assay [5]; 102% (inactive) in assay [6]. For the same molecule, the growth in assay [8] is 104% (inactive); in assay [7], 95% (inactive).

For `COc1ccc(C(=O)C(O)c2ccc(OC)cc2)cc1` (configuration not stated), the growth in assay [1] is 103% (inactive) and 92.8% (inactive); in assay [2], 109% (inactive) and 98.9% (inactive); in assay [3] it was 117% (inactive) and 111% (inactive); in assay [4] it was 105% (inactive) and 107% (inactive); in assay [5] it was 96.7% (inactive) and 98.1% (inactive); in assay [6], 102% (inactive) and 93% (inactive). Moreover, the growth in assay [8] was 111% (inactive) and 108% (inactive); in assay [7], 110% (inactive) and 99.8% (inactive).

Consider `O=[N+]([O-])c1ccc(N/N=C/C2CCCCCC2)c([N+](=O)[O-])c1`, for which the growth in assay [1] was 84% (inactive); in assay [2], 91% (inactive); in assay [3], 87.6% (inactive); in assay [4] it was 79% (inactive); in assay [5], 94.8% (inactive); in assay [6] it was 103% (inactive). Further, the growth in assay [7] was 71.6% (inactive).

In the case of `COC(=O)c1nc(N)nc(C(=O)OC)c1C(=O)c1ccc(F)cc1`, the growth in assay [1] was 105% (inactive); in assay [2] it was 120% (inactive); in assay [3] it was 107% (inactive); in assay [4], 110% (inactive); in assay [5], 97.1% (inactive); in assay [6] it was 110% (inactive). Moreover, the results for the growth in assay [8] and in assay [7] were 110% (inactive) and 107% (inactive), respectively.

With `CC(=O)Oc1cc(C)c(OC(C)=O)c(C)c1C`, the growth in assay [1] was 82.2% (inactive); in assay [2], 117% (inactive); in assay [3], 105% (inactive); in assay [4] it was 105% (inactive); in assay [5] it was 91.3% (inactive); in assay [6], 112% (inactive). In addition, the growth in assay [8] is 105% (inactive); in assay [7], 101% (inactive).

For `COc1cc(NCCCCCCCNC(C)C)c2nccc(C)c2c1`, the growth in assay [1] was 59.9% (inactive); in assay [2], 85.7% (inactive) and 64.2% (inactive); in assay [3], 93.9% (inactive) and 7.03% (active); in assay [4] it was 98% (inactive) and 73% (inactive); in assay [5], -1.6% (active) and -9.72% (active); in assay [6], 73.3% (inactive) and 50.4% (inactive). Further, the growth is 67.2% (inactive) and 61.5% (inactive) in assay [8]; 92.6% (inactive) and 73.1% (inactive) in assay [7].

Turning to `Nc1ccc(Cl)c(S(=O)(=O)O)c1`, the growth in assay [1] was 92.4% (inactive); in assay [2] it was 96% (inactive); in assay [3], 107% (inactive); in assay [4], 99.1% (inactive); in assay [5] it was 101% (inactive); in assay [6], 102% (inactive). The results for the growth in assay [8] and in assay [7] were 110% (inactive) and 103% (inactive), respectively.

As for `Cc1cccc(Cl)c1N`, the growth in assay [1] is 110% (inactive); in assay [2], 111% (inactive); in assay [3], 95.7% (inactive); in assay [4], 96.9% (inactive); in assay [5], 99% (inactive); in assay [6], 113% (inactive). Further, the figures for the growth in assay [8] and in assay [7] were 102% (inactive) and 110% (inactive), respectively.

Take `Cc1cc2nc3ccc(=[N+](C)C)cc-3sc2cc1N`: the growth in assay [1] is -25.1% (active) and 1.21% (active); in assay [2] it was 48.9% (inactive) and 50.4% (inactive); in assay [3] it was -68.9% (active) and -41.4% (active); in assay [4] it was -19.7% (active) and -9.28% (active); in assay [5], -3.34% (active) and -28.7% (active); in assay [6], -22.8% (active) and 4.49% (active). Also, the growth is 18.8% (inactive) in assay [8]; 5.96% (active) and -2.21% (active) in assay [7].

As to `CCOC(=O)c1ccncc1`, the growth in assay [1] is 95% (inactive); in assay [2], 109% (inactive); in assay [3], 107% (inactive); in assay [4] it was 104% (inactive); in assay [5], 97.9% (inactive); in assay [6] it was 107% (inactive). In assay [7], the growth was 105% (inactive).

Regarding `CCOP(C)(=O)/C(Cc1ccc(OC)c(OC)c1)=N\O` (configuration not stated), the growth in assay [1] was 115% (inactive); in assay [2] it was 115% (inactive); in assay [3], 104% (inactive); in assay [4], 99.2% (inactive); in assay [5], 104% (inactive); in assay [6], 103% (inactive). Moreover, the growth in assay [8] was 98.5% (inactive); in assay [7] it was 101% (inactive).

For the molecule `N=C(N)N1CCc2ccccc2C1`, the growth in assay [1] is 86.2% (inactive) and 101% (inactive); in assay [2] it was 84.4% (inactive) and 103% (inactive); in assay [3], 96% (inactive) and 95.6% (inactive); in assay [4], 94.5% (inactive) and 88.1% (inactive); in assay [5] it was 106% (inactive) and 104% (inactive); in assay [6] it was 94.7% (inactive) and 102% (inactive). Also, in assay [7], the growth was 92.6% (inactive) and 94% (inactive).

With `O=C(/C=C/C=C/c1ccc2c(c1)OCO2)N1CCCCC1`, the growth in assay [1] was 90.8% (inactive) and 103% (inactive); in assay [2], 108% (inactive); in assay [3], 98.9% (inactive) and 104% (inactive); in assay [4] it was 106% (inactive) and 101% (inactive); in assay [5], 101% (inactive) and 82.8% (inactive); in assay [6], 103% (inactive) and 98.1% (inactive). The growth in assay [7] is 98.2% (inactive) and 95% (inactive).

In the case of `N=C(N=C(N)N)N1CCOCC1`, the growth was 91.2% (inactive) and 95.4% (inactive) in assay [1]; 115% (inactive) and 103% (inactive) in assay [2]; 108% (inactive) and 106% (inactive) in assay [3]; 96.3% (inactive) and 103% (inactive) in assay [4]; 92.9% (inactive) and 91.5% (inactive) in assay [5]; 104% (inactive) and 96.4% (inactive) in assay [6]. Besides, the growth in assay [8] is 109% (inactive) and 97.1% (inactive); in assay [7], 105% (inactive) and 100% (inactive).

As to `COC(=O)C(Cc1cn(C(C)=O)c2ccccc12)P(=O)(OC)OC` (configuration not stated), the growth in assay [1] is 105% (inactive); in assay [2], 105% (inactive); in assay [3] it was 99.5% (inactive); in assay [4], 99.5% (inactive); in assay [5], 101% (inactive); in assay [6], 96.4% (inactive). Moreover, the growth in assay [8] was 103% (inactive); in assay [7], 99.2% (inactive).

As for `O=c1[nH]c(=O)c2[nH]c(=O)[nH]c2[nH]1`, the growth was 103% (inactive) in assay [1]; 90.8% (inactive) in assay [2]; 100% (inactive) in assay [3]; 94.3% (inactive) in assay [4]; 92.1% (inactive) in assay [5]; 94.6% (inactive) in assay [6]. Besides, the growth in assay [8] is 107% (inactive); in assay [7], 104% (inactive).
